# Screening data from PubChem BioAssay.
# In the library only some 11% were active in any assay of this set; here they are far more common.
# HPGD inh: blocks human HPGD enzyme activity; P15428; purified HPGD, NADH fluorescence kinetic, PGE2 substrate; Potency, µM, without a hit: at the top dose activity change, negative = inhibition, actives largely listed as inhibitors; 150,000 tested, 4.3% active; AID 894; note: potency is the fitted concentration of half-maximal effect
# Target sequence (P15428 whole entry, looked up): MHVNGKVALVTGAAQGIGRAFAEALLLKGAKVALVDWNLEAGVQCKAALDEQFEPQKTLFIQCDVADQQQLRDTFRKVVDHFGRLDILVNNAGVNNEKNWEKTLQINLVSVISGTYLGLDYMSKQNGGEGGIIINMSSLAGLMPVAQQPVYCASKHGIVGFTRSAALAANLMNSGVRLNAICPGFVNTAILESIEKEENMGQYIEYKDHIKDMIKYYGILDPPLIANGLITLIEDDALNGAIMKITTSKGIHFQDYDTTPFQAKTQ
#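 20 nM HPGD preincubated 15 min at room temperature with compound in 50 mM Tris-HCl pH 8, 0.01% Tween 20. Started with 1 mM NAD+ and 30 uM prostaglandin E2; NADH fluorescence (360/450 nm) read 5 times over 30-s intervals, last minus first.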
# 12-hLO inh: inhibitors of human 12-lipoxygenase (ALOX12); Potency, µM (doses to about 57.1 µM), without a hit: top-dose activity change, negative = inhibition, usual class: inhibitors; purified 12-hLO, xylenol orange hydroperoxide absorbance; 150,000 tested, 0.12% active; P18054; AID 1452; active = well fitted curve in the direction sought with a large enough effect; inconclusive = small, poorly fitted or top-dose-only effect, or another doubt; inactive = no such curve, though single readings can be large; an effect the other way counts as inactive or inconclusive; note: potency is the fitted concentration of half-maximal effect; nearly all actives have a fitted effect of over 55% in size
#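 Xylenol orange chromogenic assay: hydroperoxide from 12hLO oxidises Fe(II), giving red-shifted Fe(III)-XO absorbance. Conditions: 150 nM enzyme, 40 uM arachidonic acid, 25 mM Hepes pH 7.0, 0.01% Triton X-100, 30 min, room temperature.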
# ALDH1A1 inh: ALDH1A1 (human) enzyme inhibition | 220,000 tested, 7.3% active | Potency, µM (series often up to 75.3 µM), for the others: top-dose activity, negative = inhibition, most hits filed as inhibitors | Purified ALDH1A1, NADH fluorescence, propionaldehyde substrate | P00352;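 note: potency is the fitted concentration of half-maximal effect; plate controls were no enzyme wells and a reference inhibitor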
# PNC assembly inh: blocks assembly of the perinucleolar compartment | activity change (PNC), negative = inhibition, % at 10 µM | AID 2417 | 140,000 tested, 3.1% active | PC3M PTB-GFP, PNC prevalence imaging, 16 h; active compounds read low;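 active = readout at or below -70, meaning at least 70% loss of cells showing the perinucleolar compartment, a nuclear body marking cancer cells; inconclusive = readout between -30 and a set limit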;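 note: plate controls were DMSO wells for no effect and camptothecin positive control wells for full effect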
#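 Compounds are pinned in duplicate onto adhered PC3M cells stably expressing GFP-tagged PTB and incubated 16 h at 37 C. Cells are then fixed, nuclei stained with Hoechst, and PNC-positive cells counted.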
# IMPase inh: cell-permeable inhibitors of inositol monophosphatase (IMPase) | P97697 | CHO-M1 cells, IP1 accumulation, HTRF TR-FRET ratio | inhibition (IP1 accumulation), % at 46.1 µM | 120,000 tested, under 10 active | AID 901; active = well fitted curve in the direction sought with a large enough effect in the signal ratio, not every such curve was filed as active; inconclusive = small, poorly fitted or top-dose-only effect, or a change in a side signal; inactive = no such curve, though single readings can be large or run the other way; the % refers to the signal ratio;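 note: cells stimulated with carbachol in lithium chloride buffer; plate controls were DMSO basal wells for no effect and reference inhibitor wells for full effect; higher means more IMPase inhibition seen as more IP1 and lower FRET ratio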
# Target sequence (P97697 whole entry, looked up): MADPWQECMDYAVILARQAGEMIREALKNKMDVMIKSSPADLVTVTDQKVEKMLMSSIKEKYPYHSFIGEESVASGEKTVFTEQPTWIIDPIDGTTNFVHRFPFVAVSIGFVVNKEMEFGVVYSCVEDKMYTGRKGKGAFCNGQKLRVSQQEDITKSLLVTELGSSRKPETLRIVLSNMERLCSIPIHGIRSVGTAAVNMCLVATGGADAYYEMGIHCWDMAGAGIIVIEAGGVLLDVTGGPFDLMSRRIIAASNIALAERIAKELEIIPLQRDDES
#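 CHO-M1, 2000 cells/well, cultured 16–30 h; cpd up to 46 uM; carbachol (50 uM solution, stimulation buffer w/ 50 mM LiCl, pH 7.4), 30 min 37C; IP-One TR-FRET, 10 min RT; Ex 320/Em 665, 620; Hill-fit AC50.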
# IMPase Li cell: membrane-permeable IMPase blocker, potentiated with lithium; CHO-M1 cells, IP1 TR-FRET (IP-One), carbachol + lithium; Potency, µM (top dose mostly 59.4 µM), for inactives: at the top dose activity, negative = IMPase inhibition, hits mostly inhibitors; 210,000 tested, 0.35% active; AID 1457; active = well fitted curve in the direction sought with a large enough effect; inconclusive = small, poorly fitted or top-dose-only effect, or another doubt; inactive = no such curve, though single readings can be large; an effect the other way counts as inactive or inconclusive;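 note: IP1 builds up when IMPase is blocked and the TR-FRET signal falls; potency is the fitted concentration of half-maximal effect; plate controls were basal vehicle for no effect and high inhibitor control for full effect; nearly all actives have a fitted effect of over 50% in size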
#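 CHO-M1, 2000 cells/well, 16–30 h culture; cpd + low Li+, 30 min 37C; lysis with d2-IP1/Eu-anti-IP1 Ab, 10 min RT; TR-FRET 665/620 ratio and 620 channel; AC50 via Hill.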
# * = called active by the depositor; ? = inconclusive; . = no result given; [ ] = dose if it differs, or a comment. Unless noted, calls come from the whole dose curve; as a rule, active = well fitted inhibition curve with a large enough effect (not every such curve was filed as active); inconclusive = small, poorly fitted or top-dose-only effect, or another doubt; inactive = no such curve, though single readings can be large or run the other way. Unless noted, % is set by controls: 0 for no effect and ±100 for the full control effect.
SMILES,HPGD inh,12-hLO inh,ALDH1A1 inh,PNC assembly inh,IMPase inh,IMPase Li cell
CCN(CC(=O)O)C(=O)c1cccnc1,-4%,2%[11.4 µM],7%[13.5 µM],.,.,3%
CCOc1ccc(NC(=S)Nc2ccc(OCC)cc2)cc1,.,.,4%,.,.,7%
O=C(c1ccc(CN2CCc3ccccc3C2)cc1)N1CCCCC1,2.5µM*,-2%,?,-16,-9,6%[38.3 µM]
CCC1CCCCN1C(=S)NC(=O)c1ccc([N+](=O)[O-])cc1 (configuration not stated),-17%,-6%,35µM*,11,.,1%
Cn1cccc1Cc1nnc(SCC(=O)Nc2ccc(F)cc2)n1-c1ccc(F)cc1,-1%,-6%,?,-16,7,8%
N#CC(c1ccccc1)c1ccc(C(=O)c2ccc(F)cc2)cc1 (configuration not stated),?,-8%,20µM*,36,13,12%[38.3 µM]
O=C(NCC1CCCO1)C1CCN(S(=O)(=O)Cc2ccccc2)CC1 (configuration not stated),2%,-2%,10%,-108*,-4,13%[38.3 µM]
CC(C)CN1CCC2(CC1)CCN(C(=O)c1ccco1)CC2,-12%,-2%,12%,.,.,32%
Cc1ccc(C(=O)Nc2ccccc2-c2ccccc2)cc1[N+](=O)[O-],-6%,-5%,18µM*,110,?,17%[38.3 µM]
NC(=O)SCC(=O)Nc1ccc(Cl)c(Cl)c1,-14%,-18%,?,23,-7,6%[38.3 µM]
COc1cccc(C2CC(c3c(Cl)cccc3Cl)n3nc(N)nc3N2)c1 (configuration not stated),-9%,3%,5%,?,-10,1%[38.3 µM]
CCOC(=O)N1CCN(S(=O)(=O)c2ccc(OCC(=O)OC)c(C)c2)CC1,-10%,3%,3%,-84*,3,3%[38.3 µM]
c1csc(-c2nnsc2-c2nc3ccccc3[nH]2)c1,?,-15%,10µM*,?,2,1%[38.3 µM]
Cc1ccc(S(=O)(=O)/C(C#N)=C/c2c(N3CCC(C(N)=O)CC3)nc3ccccn3c2=O)cc1,25µM*,?,?,?,7,21%[38.3 µM]
CN=C(NC1CCCCC1)c1ccc(Cl)cc1,-5%,8%,-3%,-103*,.,16%
CC(Oc1ccc(Cl)cc1Cl)C(=O)NC(=S)N1CCc2ccccc21 (configuration not stated),-22%,-13%,18µM*,-27,9,?
CCOC(=O)c1c(NC(=O)CN2CCOCC2)sc2c1CC(C)(C)OC2,-16%,-5%,14µM*,?,0,2%[38.3 µM]
CC(=O)N(C)c1ccc(NS(=O)(=O)Cc2ccccc2)cc1,-18%,-5%,-4%,29,8,-17%[38.3 µM]
COc1ccc(-c2ccc3c(N)c(C(=O)Nc4cccc(C)c4)sc3n2)cc1,.,.,.,.,-21,.
CCOCc1nnc(NC(=O)c2cc(Cl)ccc2OC)s1,14µM*,-3%,?,24,-4,22%[38.3 µM]
CCCN(C(=O)CCc1nc(-c2ccc(C)cc2)no1)c1ccc(OCC)cc1,.,.,.,.,1,.
CN1CCN(c2ncc3nc(-c4cn(C)c5ccccc45)c(=O)n(Cc4cccs4)c3n2)CC1,.,.,-9%,.,.,-14%
O=C(O)c1ccc2c(c1)C(=O)/C(=C\c1ccco1)C2=O,.,.,?,.,.,13%
COCCNC(=O)/C(C#N)=C/C=C/c1ccccc1,.,.,-3%,.,.,10%
CCS(=O)(=O)c1nc(S(=O)(=O)c2ccc(Cl)cc2)c(NCCOC)s1,.,.,4.5µM*,.,.,-5%
SMILES,HPGD inh,12-hLO inh,ALDH1A1 inh,PNC assembly inh,IMPase inh,IMPase Li cell
Cc1[nH]c2ccccc2c1Cc1n[nH]c(=S)n1C,35µM*,-6%,-12%,3,-3,8%
COc1cc2c(cc1OC)CN(CC(=O)NC(=O)NC(C)(C)C)CC2,.,.,6%,.,.,-11%
CCOc1ccccc1Nc1ccc(N)cc1S(=O)(=O)O,-10%,5%[11.4 µM],-6%[13.5 µM],.,.,5%
COC(=O)c1cc(C(=O)c2ccccc2)n2c(=O)/c(=C\N(C)C)sc12,.,.,3.2µM*,.,.,.
CC(C)c1ccc(/C=C2\CC/C(=C\C=N\N(C)C)C2=O)cc1,-23%,?,0.4µM*,15,10,9%[38.3 µM]
CC(=O)N1CCC(=NNc2nc3ccccc3s2)CC1,.,.,-1%,.,.,0%
Clc1ccccc1-c1nc2nc3ccccc3nc2n1-c1ccc2c(c1)OCO2,-16%,-3%,11µM*,?,.,9%
CCOC(=O)c1c(C)oc2c1c(C=NCCC(=O)O)c(O)c1ccccc12,.,.,?,.,.,3%
COc1cc(/C=C2/SC(=S)N(C)C2=O)ccc1OC(=O)c1ccco1,-17%,3%,-12%,-8,.,-7%
O=C(O)C1C2C=CC(CC2)C1C(=O)O (configuration not stated),-3%,7%,7%,38,11,-2%[38.3 µM]
Cc1nc(COC(=O)c2ccc(S(=O)(=O)N3CCCC3)cc2)cs1,-15%,-4%,10%,?,4,12%[38.3 µM]
CCN(CC)CC(=O)NCc1cc(-c2ccc(OC)cc2)no1,1.3µM*,5%,-12%,4,2,5%[38.3 µM]
Cn1c(=O)c2c(nc(N3CCCCCC3)n2CC(=O)c2ccccc2)n(C)c1=O,-12%,2%,4.5µM*,55,-6,1%[38.3 µM]
NC1C(O)OC(CO)[C@@H](O)[C@@H]1O[C@H]1O[C@@H](C(=O)O)C(O)C(O)C1O (some centres not stated),-4%,0%,4%,.,.,-2%
Cc1cccc(NC(=O)C2CCCN(S(=O)(=O)c3cccc4nonc34)C2)c1C (configuration not stated),.,.,.,.,-4,.
COc1ccc(S(=O)(=O)N(CC(=O)Nc2ccc(S(=O)(=O)N3CCOCC3)cc2)Cc2ccc(F)cc2)cc1,-7%,-3%,?,-15,.,5%
CC1=C(C(=O)Nc2ccc(C)cc2)C(c2ccccc2Cl)n2nnnc2N1 (configuration not stated),.,.,.,.,-11,.
CC1=C(/C=C/C(C)=C\C=C\C(C)=C\C(=O)O)C(C)(C)CCC1,-11%,-6%[0.00818 µM],4%,.,.,1%
CCOc1ccc(NC(=O)C2CC(=O)OC2c2ccccc2)cc1 (configuration not stated),.,.,25µM*,.,.,-2%
COC(=O)CC1c2ccccc2C=C(C2CC2)N1C(=O)OC (configuration not stated),-3%,14%[11.4 µM],1%,.,.,3%
COC(=O)NC(c1cccc(F)c1)[C@@]1(C(=O)OC)CCCC1=O (some centres not stated),.,.,3%[13.5 µM],.,.,.
Cc1cc(C)nc(SCC(=O)OCN2C(=O)c3ccccc3C2=O)n1,-14%,1%,10µM*,?,0,-5%[38.3 µM]
